Measured values from PubChem BioAssay (Tox21).
Values without a mark were called inactive. Calls of active or inactive are those of the source. The call rests on the fitted dose curve.

These compounds were tested against Thyrotropin-releasing hormone receptor (Homo sapiens) (UniProt P34981) (assay: qHTS assay to identify small molecule agonists of the thyrotropin-releasing hormone receptor (TRHR) signaling pathway (AID 1346891;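 further: HEK293 cells expressing TRHR with calcium dye readout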)). Details: TRHR-HEK293 calcium fluorescence, agonist mode; series mostly up to 57.6 µM.
Excerpt: National Center for Advancing Translational Sciences [NCATS] NIH Chemical Genomics Center [NCGC] U.S. Environmental Protection Agency [EPA] National Institutes of Environmental Health Sciences [NIEHS] National Toxicology Program [NTP] Assay overview: Thyrotropin-releasing hormone (TRH) receptor (TRHR) is a G-protein-coupled receptor which binds the tripeptide thyrotropin releasing hormone. TRHR is found in the brain and, when bound by TRH, acts (through phospholipase C) to increase intracellular inositol trisphosphate. It plays a crucial role in the anterior pituitary where it controls the synthesis and secretion of thyroid stimulating hormone and prolactin. The TRHR-Hek293 assay is a cell-based assay, and it has the potential to screen G protein-coupled receptors. A compound/drug can either activate (agonist) or suppress (antagonist) GPCRs that can be monitored by levels of intracellular calcium. Using this assay, the Tox21 10K compound library was screened to identify potential TRHR agonists.
Assay Protocol Summary: The TRHR-Hek293 cells were dispensed at 1500cells/4uL/well in 1536-well black-clear bottom plates using a Multidrop dispenser. After the assay plates were incubated at a 37 C/5% CO2 incubator for 18 hours, 4 uL of Dye-Loading Solution was added to each well. The plates were incubated at 37 C for 2 hours. For agonist mode, 23 nL of compounds dissolved in DMSO, positive controls or DMSO only was transferred to the assay plate by a pin tool. The fluorescence intensity in the plates was measured using FDSS 7000EX kinetic plate reader for 3 min at 1 sec intervals. Each test compound was measured at 15 concentrations and in triplicates.
On the % scale 0 is the no-effect control and ±100 the full control effect.

Chain of Thyrotropin-releasing hormone receptor (Homo sapiens) (P34981 whole entry, looked up): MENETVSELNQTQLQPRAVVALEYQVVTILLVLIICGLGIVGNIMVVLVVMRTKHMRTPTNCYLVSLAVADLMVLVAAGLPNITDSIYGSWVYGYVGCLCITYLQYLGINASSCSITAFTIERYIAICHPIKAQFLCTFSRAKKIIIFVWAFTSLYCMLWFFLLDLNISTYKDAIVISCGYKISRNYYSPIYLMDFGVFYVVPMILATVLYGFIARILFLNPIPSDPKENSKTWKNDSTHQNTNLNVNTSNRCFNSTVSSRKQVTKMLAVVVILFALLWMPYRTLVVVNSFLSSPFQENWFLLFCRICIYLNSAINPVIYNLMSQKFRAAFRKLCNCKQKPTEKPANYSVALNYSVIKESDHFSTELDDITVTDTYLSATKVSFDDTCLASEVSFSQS

Row | Structure (SMILES) | outcome | activation
1 | CCOC(=O)CC(=O)c1ccccc1 | inactive | 
2 | CC(C)(C)NC(N)=O | inactive | 
3 | O=C(O)Cc1ccc(Cl)cc1Cl | inactive | 
4 | NS(=O)(=O)c1cc2c(cc1Cl)CN(C1CCCCC1)C2=O | inactive | 
5 | O=C1CC(c2ccc(Cl)cc2)CC(=O)N1 | inactive | 
6 | CCCOC(=O)C(C)O (stereo not given) | inactive | 
7 | CC(C)=O | inactive | 
8 | CO[C@@H]1[C@@H](OC(N)=O)[C@@H](O)[C@H](Oc2ccc3c(O)c(NC(=O)c4ccc(O)c(CC=C(C)C)c4)c(=O)oc3c2C)OC1(C)C | inactive | 
9 | COc1ccc(OC)c(Cl)c1 | inactive | 
10 | CC(CO)c1ccccc1 (stereo not given) | inactive | 
11 | Cc1ccc(S(=O)(=O)O)c(C)c1 | inactive | 
12 | CC(=O)c1sc(C)nc1C | inactive | 
13 | COc1nccnc1NS(=O)(=O)c1ccc(N)cc1 | inactive | 
14 | CCc1ccc(C=O)cc1 | inactive | 
15 | O=C1CCCC(=O)O1 | inactive | 
16 | CC(=O)CCCCn1c(=O)c2c(ncn2C)n(C)c1=O | inactive | 
17 | O=C(OCC(COC(=O)c1cccnc1)(COC(=O)c1cccnc1)COC(=O)c1cccnc1)c1cccnc1 | inactive | 
18 | CC(=O)c1ccc2c(c1)Cc1ccccc1-2 | inactive | 
19 | CCN(C)C(=O)Oc1cccc([C@H](C)N(C)C)c1 | inactive | 
20 | Cc1cc(NC(=O)C2=C(O)c3ccccc3S(=O)(=O)N2C)no1 | inactive | 

Row | Structure (SMILES) | outcome | activation
21 | CC(=O)NCCCCCC(=O)O | inactive | 
22 | Cc1[nH]cnc1-c1ccc(Cl)cc1 | inactive | 
23 | CC1COc2ccccc2N1 (stereo not given) | inactive | 
24 | CN1C(C)(C)CCCC1(C)C | inactive | 
25 | CN(C)c1ccc(C=O)cc1 | inactive | 
26 | CC(C)CCCCOC(=O)c1ccccc1C(=O)OCCCCC(C)C | inactive | 
27 | ClCCCl | inactive | 
28 | FC(F)(F)c1ccccc1-n1ccnc1 | inactive | 
29 | C=Cc1ccccn1 | inactive | 
30 | Cc1nc2n(c(=O)c1CCN1CCC(c3noc4cc(F)ccc34)CC1)CCC[C@H]2O |  | -0.0294% [at 11.8 µM]
31 | COCCc1ccc(OCC2CO2)cc1 (stereo not given) | inactive | 
32 | CC(=O)Nc1ccc(S(=O)(=O)Nc2ccc([N+](=O)[O-])cc2)cc1 | inactive | 
33 | Cc1cc(C(C)(C)C)c(O)c(C)c1CC1=NCCN1 | inactive | 
34 | Cc1cccc(C)c1OCC(C)N (stereo not given) | inactive | 
35 | Nc1ccc2cc(S(=O)(=O)O)cc(O)c2c1 | inactive | 
36 | COc1ccc2c(c1OC)C(=O)O[C@@H]2[C@H]1c2c(cc3c(c2OC)OCO3)CCN1C | inactive | 
37 | COCCOCCOCCOCCO | inactive | 
38 | Nc1cccc(O)c1 | inactive | 
39 | CCCCNc1ccc(C(=O)OCCN(C)C)cc1 | inactive | 
40 | CCOC(=O)/C=C/c1ccccc1 | inactive | 
